Source: PubChem BioAssay (NCATS)
Records with an inconclusive call do not appear. Active and inactive are the calls of the source. The call rests on the fitted dose curve; in most records, active means well fitted inhibition curve with a large enough effect; inconclusive means small, poorly fitted or top-dose-only effect; inactive means flat fitted curve, though single readings scatter.

Key:
[1] = target: Glutathione peroxidase 1 (Homo sapiens) (UniProt P07203); assay: Primary qHTS Assay for Inhibitors of Recombinant Selenoprotein Glutathione Peroxidase 1 (GPX1) (AID 1845191); further: nearly all actives have a fitted effect of over 65% in size
Procedure, shortened: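 GR-coupled assay: compounds preincubated 30 min at room temperature with GPX1, then reaction started with CHP; final 10 nM GPX1, 1 mM GSH, 0.5 mM CHP, 0.5 mM NADPH, 100 nM GR, 0.01% BSA, pH 7.5 Tris buffer. NADPH fluorescence (340/450 nm) read at 0 and 15 min.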

[2] = target: Phospholipid hydroperoxide glutathione peroxidase GPX4 (Homo sapiens) (UniProt P36969); assay: Primary qHTS Assay for Inhibitors of Recombinant Selenoprotein Glutathione Peroxidase 4 (GPX4) (AID 1845192); further: nearly all actives have a fitted effect of over 65% in size; on activity change, negative = inhibition: series mostly up to about 50 µM; on the % scale 0 is the no-effect control and ±100 the full control effect
Procedure, shortened: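 GR-coupled assay: recombinant GPX4 preincubated 30 min with compound at room temperature; final 200 nM GPX4, 1 mM GSH, 0.5 mM cumene hydroperoxide, 0.5 mM NADPH, 100 nM GR, 0.01% BSA, pH 7.5 Tris. NADPH fluorescence (340/450 nm) read at 0 and 15 min.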

[3] = target: Luciferin 4-monooxygenase (Photinus pyralis) (UniProt P08659); assay: Primary firefly luciferase (FLuc) qHTS assay for identification of artifact compounds. (AID 1845220); further: nearly all actives have a fitted effect of over 60% in size;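 on activity change, negative = inhibition: series mostly up to about 54 µM; plate controls were DMSO vehicle for no effect and no enzyme for full effect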
Procedure, shortened: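 D-luciferin and ATP (10 uM each, final) in Tris acetate buffer pH 7.6 were incubated with compounds for 15 min at room temperature. The reaction was started with 10 nM Photinus pyralis luciferase and luminescence read after 5 min. Percent inhibition was fitted to a 4-parameter Hill equation.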

Glutathione peroxidase 1 (Homo sapiens), sequence (P07203 whole entry, looked up): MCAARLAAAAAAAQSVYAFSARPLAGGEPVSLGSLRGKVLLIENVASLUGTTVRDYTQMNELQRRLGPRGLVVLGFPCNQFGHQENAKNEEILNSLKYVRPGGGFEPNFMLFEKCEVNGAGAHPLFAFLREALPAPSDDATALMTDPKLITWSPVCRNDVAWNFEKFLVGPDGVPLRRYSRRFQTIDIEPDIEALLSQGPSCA
Phospholipid hydroperoxide glutathione peroxidase GPX4 (Homo sapiens), sequence (P36969 whole entry, looked up): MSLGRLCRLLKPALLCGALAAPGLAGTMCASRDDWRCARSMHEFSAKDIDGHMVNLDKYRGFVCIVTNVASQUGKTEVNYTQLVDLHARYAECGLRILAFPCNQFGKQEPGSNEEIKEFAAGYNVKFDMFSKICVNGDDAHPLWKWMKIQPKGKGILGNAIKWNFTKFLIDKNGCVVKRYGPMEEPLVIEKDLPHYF

Cc1cc(O[C@@H]2O[C@H](COC(=O)CC(=O)O)[C@@H](O)[C@H](O)[C@H]2O)c(C(C)C)cc1O
inactive: Potency [1] | Potency [2] | Potency [3]

C[C@@H]1O[C@@H](O[C@H]2[C@H](O)[C@@H](O)[C@H](OC(=O)[C@]34CCC(C)(C)C[C@H]3C3=CCC5[C@@]6(C)CC[C@H](O[C@@H]7O[C@H](C(=O)O)[C@@H](O)[C@H](O)[C@H]7O)C(C)(C)C6CC[C@@]5(C)[C@]3(C)CC4)O[C@@H]2CO)[C@H](O)[C@H](O)[C@H]1O (some centres not stated)
inactive: Potency [1] | Potency [2] | activity change, negative = inhibition [3] -16.1% [at 11.6 µM]

C=C1CC/C=C(/CO)C(=O)C[C@@H]2[C@@H]1C[C@@]2(C)COC(C)=O
inactive: Potency [1] | Potency [2] | Potency [3]

CC(C)(O)C1CC=C(C(=O)OC[C@H]2O[C@@H](Oc3cc(C(=O)O)cc(O)c3O)[C@H](O)[C@@H](O)[C@@H]2O)CC1 (some centres not stated)
inactive: Potency [1] | Potency [2] | Potency [3]

C=C(C(=O)O)[C@H]1C[C@]2(C)C(=O)CC[C@]23O[C@H]1C[C@@H]3C
inactive: Potency [1] | Potency [2] | Potency [3]

COc1cc(C(O)C2COC(c3ccc(OC4OC(CO)C(O)C(O)C4O)c(OC)c3)C2CO)ccc1O (configuration not stated)
inactive: Potency [1] | Potency [2] | Potency [3]

C=C(C)[C@@H]1CC[C@]2(CO)CC[C@]3(C)[C@H](CC[C@@H]4[C@@]5(C)CC[C@H](O)C(C)(C)[C@@H]5CC[C@]43C)[C@@H]12
inactive: Potency [1] | Potency [2] | Potency [3]

CCC(C)/C=C(C)/C=C/C1=CC2=C(Cl)C(=O)C(C)(O)C(=O)C2(O)C(OC)O1 (configuration not stated)
inactive: Potency [1] | Potency [2] | Potency [3]

CC1(C)O[C@H]2CC(=O)OC[C@@]23C1=C(O)C(=O)[C@]1(C)C3CC[C@@]2(C)[C@H](c3ccoc3)OC(=O)[C@H]3O[C@]321 (some centres not stated)
inactive: Potency [1] | Potency [2] | Potency [3]

CC1C2=CC(=O)OC2(O)CC2C1C(OC(=O)c1ccccc1)C(OC(=O)c1ccccc1)C1(O)C2(C)CCC(O)C1(C)C(=O)O (configuration not stated)
inactive: Potency [1] | Potency [2] | Potency [3]

COC(=O)C1=COC(OC2OC(CO)C(O)C(O)C2O)C2C(COC(=O)/C=C/c3ccc(O)cc3)C(O)C(O)C12 (configuration not stated)
inactive: Potency [1] | Potency [2] | Potency [3]

CC(=O)c1ccc(O[C@@H]2OC[C@@H](O)[C@H](O)[C@H]2O[C@]2(CO)O[C@H](CO)[C@@H](O)[C@@H]2O)c(O)c1
inactive: Potency [1] | Potency [2] | Potency [3]

c1cc(-c2cc(C3CCNCC3)[nH]n2)ccn1
inactive: Potency [1] | Potency [2] | Potency [3]

CC1(O)CC(O)C2C(C(=O)O)=COC(OC3OC(CO)C(O)C(O)C3OC(=O)/C=C/c3ccc(O)cc3)C21 (configuration not stated)
inactive: Potency [1] | Potency [2] | Potency [3]

CC(=O)O[C@@H]1CC2C(C)(C)C(=O)C=C[C@]2(C)C2CC[C@]3(C)C(=CC(=O)[C@@H]3c3ccoc3)[C@@]21C (some centres not stated)
inactive: Potency [1] | Potency [2] | Potency [3]

CC1=CC(=O)CC(C)(C)C1/C=C/C(C)OC1OC(COC2OCC(O)C(O)C2O)C(O)C(O)C1O (configuration not stated)
inactive: Potency [1] | Potency [2] | Potency [3]

CC(=O)C1CCC(=O)N1Cc1ccccc1 (configuration not stated)
inactive: Potency [1] | Potency [2] | Potency [3]

C[C@@H]1C(=O)O[C@H]2[C@H]1CC[C@@]1(C)C(=O)C=C[C@@](C)(O)[C@H]21
inactive: Potency [1] | Potency [2] | Potency [3]

Cc1oc2nc3c(c(NC(=O)CN4CCCC4=O)c2c1C)CCCC3
inactive: Potency [1] | Potency [2] | Potency [3]
